This is an account of results in PubChem BioAssay (NCATS).

In assay [1] the target is Rap guanine nucleotide exchange factor 3 (Homo sapiens) (UniProt O95398). The assay is described as follows: Confirmatory qHTS for antagonist of cAMP-regulated guanine nucleotide exchange factor 3 (EPAC1) (AID 1645880). Note: nearly all actives have a fitted effect of over 55% in size. Note: potency is the fitted concentration of half-maximal effect. In outline:
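Released BODIPY-GDP fluoresces less than Rap1-bound BODIPY-GDP; the signal is followed at 480/540 nm at 5-min intervals over 30 min, after 5 min at room temperature. Reactions contain 100 nM EPAC1, 250 nM RAP1B-BODIPY-GDP and 50 uM GDP; results are normalized to ATA and DMSO.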
(In general: Quantitative high-throughput screening tests each substance at several concentrations.)

For assay [2] the target is unchanged. In words: Confirmatory qHTS for agonist of cAMP-regulated guanine nucleotide exchange factor 3 (EPAC1) (AID 1645881).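 For activation: EPAC1 catalysed release of BODIPY-GDP from Rap1B seen as fluorescence loss; 100% = effect of cAMP agonist control.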 Note: nearly all actives have a fitted effect of over 75% in size. Note: potency is the fitted concentration of half-maximal effect.
Assay [3] concerns the target Rap guanine nucleotide exchange factor 4 (Homo sapiens) (UniProt Q8WZA2). In words: Confirmatory qHTS for agonist of cAMP-regulated guanine nucleotide exchange factor 4 (EPAC2) (AID 1645884). For activation: % is set by controls: 0 for no effect and ±100 for the full control effect.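 Note: nucleotide exchange releases bodipy-GDP from Rap1 and this lowers its fluorescence; nearly all actives have a fitted effect of over 65% in size.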 Note: potency is the fitted concentration of half-maximal effect.
For assay [4] the target is unchanged. In words: Confirmatory qHTS for antagonist of cAMP-regulated guanine nucleotide exchange factor 4 (EPAC2) (AID 1645885). For activity change, negative = inhibition: % is set by controls: 0 for no effect and ±100 for the full control effect. Note: nearly all actives have a fitted effect of over 25% in size. Note: potency is the fitted concentration of half-maximal effect.
Assay [5] addresses Rap guanine nucleotide exchange factor 3 (Homo sapiens) (UniProt O95398). The assay is described as follows: Counterscreen qHTS for antagonist of cAMP-regulated guanine nucleotide exchange factor 3 (EPAC1) (AID 1645888). Note: % of control where 0% means no effect. In a few lines:
(§1)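 Measured: fluorescence of BODIPY-GDP bound to Rap1B, which falls as exchange proceeds. Conditions include 50 uM competing GDP, 5 and 30 min reads, and a later cAMP challenge for antagonist detection.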
(In general: Counterscreens check selectivity or assay interference.)

For assay [6] the target is unchanged. The assay is described as follows: Counterscreen qHTS for agonist of cAMP-regulated guanine nucleotide exchange factor 3 (EPAC1) (AID 1645889). For activation: % of control where 0% means no effect. Note: nearly all actives have a fitted effect of over 40% in size. Note: potency is the fitted concentration of half-maximal effect. In a few lines:
as §1

Structures are written as SMILES. Results filed as inconclusive are left out. A number with no mark means an inactive call. Activity calls are given as the source filed them. Calls come from the whole dose curve; as a rule, active = well fitted curve in the direction sought with a large enough effect; inconclusive = small, poorly fitted or top-dose-only effect, or another doubt; inactive = no such curve, though single readings can be large; an effect the other way counts as inactive or inconclusive.

Sequence of Rap guanine nucleotide exchange factor 4 (Homo sapiens) (Q8WZA2 whole entry, looked up): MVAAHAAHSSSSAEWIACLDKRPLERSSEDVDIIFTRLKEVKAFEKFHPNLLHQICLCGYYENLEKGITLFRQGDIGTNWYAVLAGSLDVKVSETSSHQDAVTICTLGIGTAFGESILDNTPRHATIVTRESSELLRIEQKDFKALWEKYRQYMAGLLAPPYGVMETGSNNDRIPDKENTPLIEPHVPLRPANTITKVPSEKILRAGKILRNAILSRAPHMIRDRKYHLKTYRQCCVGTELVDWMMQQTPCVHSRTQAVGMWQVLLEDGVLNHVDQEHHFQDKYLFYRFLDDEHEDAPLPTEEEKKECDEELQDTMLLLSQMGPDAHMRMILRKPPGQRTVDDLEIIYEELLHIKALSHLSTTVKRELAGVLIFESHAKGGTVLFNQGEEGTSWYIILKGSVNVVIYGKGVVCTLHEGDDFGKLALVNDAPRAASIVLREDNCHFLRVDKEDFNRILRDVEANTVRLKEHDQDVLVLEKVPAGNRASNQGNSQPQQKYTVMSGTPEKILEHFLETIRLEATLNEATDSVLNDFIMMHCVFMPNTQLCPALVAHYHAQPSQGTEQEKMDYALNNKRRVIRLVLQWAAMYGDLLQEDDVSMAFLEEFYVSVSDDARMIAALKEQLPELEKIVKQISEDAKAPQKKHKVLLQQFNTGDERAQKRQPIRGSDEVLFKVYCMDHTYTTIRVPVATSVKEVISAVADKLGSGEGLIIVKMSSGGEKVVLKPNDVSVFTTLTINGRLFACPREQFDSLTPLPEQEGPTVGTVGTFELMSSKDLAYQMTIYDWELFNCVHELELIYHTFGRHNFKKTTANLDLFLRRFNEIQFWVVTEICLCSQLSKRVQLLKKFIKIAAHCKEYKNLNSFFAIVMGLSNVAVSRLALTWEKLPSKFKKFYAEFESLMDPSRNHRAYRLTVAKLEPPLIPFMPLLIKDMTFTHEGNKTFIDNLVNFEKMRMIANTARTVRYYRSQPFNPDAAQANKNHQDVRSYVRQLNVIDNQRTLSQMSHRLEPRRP
Sequence of Rap guanine nucleotide exchange factor 3 (Homo sapiens) (O95398 whole entry, looked up): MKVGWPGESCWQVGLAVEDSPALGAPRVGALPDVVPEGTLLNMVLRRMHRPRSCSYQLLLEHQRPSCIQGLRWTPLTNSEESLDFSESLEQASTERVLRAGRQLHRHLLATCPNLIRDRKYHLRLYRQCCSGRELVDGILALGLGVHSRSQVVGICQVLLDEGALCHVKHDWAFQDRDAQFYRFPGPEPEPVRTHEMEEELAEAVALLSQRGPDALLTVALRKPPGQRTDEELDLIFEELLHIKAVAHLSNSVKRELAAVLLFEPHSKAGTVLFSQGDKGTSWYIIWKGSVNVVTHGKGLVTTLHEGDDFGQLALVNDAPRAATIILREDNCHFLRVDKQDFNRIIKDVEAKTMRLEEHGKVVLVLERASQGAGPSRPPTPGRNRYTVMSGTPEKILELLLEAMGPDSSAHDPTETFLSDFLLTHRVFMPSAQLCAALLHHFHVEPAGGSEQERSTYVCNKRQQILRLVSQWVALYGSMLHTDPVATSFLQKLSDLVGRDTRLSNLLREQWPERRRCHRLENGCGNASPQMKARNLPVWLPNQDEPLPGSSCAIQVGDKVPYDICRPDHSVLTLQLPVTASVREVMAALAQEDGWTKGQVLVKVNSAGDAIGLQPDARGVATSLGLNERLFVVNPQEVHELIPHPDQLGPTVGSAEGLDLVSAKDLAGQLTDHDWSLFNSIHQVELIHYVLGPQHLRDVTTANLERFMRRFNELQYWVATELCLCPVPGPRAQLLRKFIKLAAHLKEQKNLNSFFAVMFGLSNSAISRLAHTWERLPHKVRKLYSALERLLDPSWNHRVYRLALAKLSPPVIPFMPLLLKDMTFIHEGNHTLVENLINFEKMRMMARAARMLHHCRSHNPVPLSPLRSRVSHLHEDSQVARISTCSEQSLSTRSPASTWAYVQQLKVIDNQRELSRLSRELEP

For `CN1/C(=C\C=C(/C#N)C(=O)Nc2ccccc2F)C(C)(C)c2ccccc21`, the Potency result in assay [1], in assay [4] and in assay [5] was “inactive” throughout. For the same molecule, the Potency in assay [2] was 100 µM (active); in assay [3], 100 µM (active); in assay [6] it was 14.1 µM (active).

Consider `CC1=C(C(=O)NC2CCC(C)CC2)C2(CCC(C)CC2)OC1=O` (centres undefined), for which the Potency entry in assay [1], in assay [2] and in assay [4] was “inactive” each time. The activation in assay [3] is 1.07% [at 17.1 µM, percent relative to cAMP agonist control]; in assay [6], -0.546% [at 30.8 µM]. Further, the activity change, negative = inhibition in assay [5] was -11.5% [at 30.8 µM].

For the molecule `Cc1nn(CCc2nc(-c3ccco3)cs2)c2[nH]c(=O)cc(C(F)(F)F)c12`, the Potency result in assay [1], in assay [2], in assay [3], in assay [4], in assay [5] and in assay [6] was “inactive” each time.

For the molecule `O=C(O)c1cccc(N/N=C/c2cc(Br)cc(Br)c2O)c1`, the Potency in assay [1] is 75.7 µM (active); in assay [4], 67.5 µM (active). The Potency entry in assay [2], in assay [3], in assay [5] and in assay [6] was “inactive” each time.

For `CN(C)c1ccccc1C(=O)N1CCCC(C(=O)c2ccc3ccccc3c2)C1` (centres undefined), the Potency result in assay [1], in assay [2] and in assay [4] was “inactive” in each case. For the same molecule, the activation in assay [3] was 10.4% [at 17.1 µM, percent relative to cAMP agonist control]; in assay [6], 21.4% [at 30.8 µM]. Moreover, the activity change, negative = inhibition in assay [5] is -1.02% [at 30.8 µM].

As to `CC(C)CCOc1ccc(C2(C)NC(=O)N(CN3CCOCC3)C2=O)cc1` (centres undefined), the Potency entry in assay [1], in assay [2], in assay [3], in assay [4], in assay [5] and in assay [6] was “inactive” in each case.

For the molecule `O=C(NS(=O)(=O)c1ccc2ccc(S(=O)(=O)NCCSc3ccccc3)cc2c1)c1cccc2ccccc12`, the values for the Potency in assay [1] and in assay [4] were 42.6 µM (active) and 67.5 µM (active), respectively. The Potency result in assay [2], in assay [3], in assay [5] and in assay [6] was “inactive” each time.

Take `Cc1cccc(NC(=O)c2c(NC(=O)C(F)(F)F)sc3c2CCCCC3)c1`: the Potency in assay [1] is 42.6 µM (active). Further, the Potency result in assay [2], in assay [3], in assay [4], in assay [5] and in assay [6] was “inactive” throughout.

With `CCOc1cc(/C=N/NC(=O)c2ccc3c(c2)OCCO3)cc(Br)c1O`, the Potency in assay [1] was 30.1 µM (active). Besides, the Potency entry in assay [2], in assay [3], in assay [4], in assay [5] and in assay [6] was “inactive” each time.

Turning to `Nc1nc(NCC(=O)O)nc(NCc2ccccc2)c1[N+](=O)[O-]`, the Potency result in assay [1], in assay [2], in assay [3], in assay [4], in assay [5] and in assay [6] was “inactive” in each case.

As to `Cc1cc(Br)c2c(c1)C(O)(N1CCCCC1C)C(=O)N2` (centres undefined), the Potency result in assay [1], in assay [2] and in assay [4] was “inactive” each time. For the same molecule, the activation was 10.3% [at 17.1 µM, percent relative to cAMP agonist control] in assay [3] and 19.4% [at 30.8 µM] in assay [6]. The activity change, negative = inhibition in assay [5] was -0.193% [at 30.8 µM].

Take `Cc1cn(S(=O)(=O)c2ccccc2[N+](=O)[O-])cn1`: the Potency result in assay [1], in assay [2] and in assay [4] was “inactive” each time. Moreover, the activation in assay [3] was 0.773% [at 17.1 µM, percent relative to cAMP agonist control]; in assay [6] it was -4.19% [at 30.8 µM]. In addition, the activity change, negative = inhibition in assay [5] is -3.67% [at 30.8 µM].

With `CN(C)CCCN(C(=O)COc1ccc(Cl)cc1)c1nc2cc3c(cc2s1)OCCO3`, the Potency entry in assay [1], in assay [2], in assay [3], in assay [4], in assay [5] and in assay [6] was “inactive” in each case.

As for `O=C(O)CN1C(=O)/C(=C\c2cccc(OCc3ccccc3F)c2)SC1=S`, the Potency in assay [1] was 42.6 µM (active); in assay [4], 84.9 µM (active). Further, the Potency result in assay [2], in assay [3], in assay [5] and in assay [6] was “inactive” throughout.

Consider `CC(C)(C)c1ccc(C(CC(=O)O)NC(=O)CSc2ccccc2)cc1` (centres undefined), for which the Potency entry in assay [1], in assay [2], in assay [3], in assay [4], in assay [5] and in assay [6] was “inactive” throughout.

As for `Cc1ccc2nc(-c3ccc(NC(=O)c4ccco4)cc3)[nH]c2c1`, the Potency entry in assay [1], in assay [2] and in assay [4] was “inactive” throughout. Moreover, the activation in assay [3] is 7.16% [at 17.1 µM, percent relative to cAMP agonist control]; in assay [6] it was 29.2% [at 30.8 µM]. In addition, the activity change, negative = inhibition in assay [5] was -13% [at 30.8 µM].

As to `CCc1nc2c(OCc3ccc(OC(F)F)cc3)cccn2c1N(C)C(=O)c1ccc(OC)cc1`, the Potency result in assay [1], in assay [2], in assay [3], in assay [4], in assay [5] and in assay [6] was “inactive” in each case.

For the molecule `CC(=O)NC(c1ccc(C)cc1)c1cc(Cl)c2cccnc2c1O` (centres undefined), the Potency entry in assay [1], in assay [2], in assay [3], in assay [4], in assay [5] and in assay [6] was “inactive” throughout.

For the molecule `N#Cc1c(-c2ccccc2)nc(SCc2ccc(Cl)cc2)[nH]c1=O`, the Potency in assay [1] and in assay [4] was 33.8 µM (active) throughout. For the same molecule, the Potency entry in assay [2], in assay [3], in assay [5] and in assay [6] was “inactive” each time.
